Experimental findings from PubChem BioAssay AID1240 (Sanford-Burnham Center for Chemical Genomics, 2008) are described below.

In all, about 50,000 compounds went through this assay and about 800 (1.6%) showed an effect of 50% or more. The list comes from a sample in which strong results are over-represented; it also holds similar structures and randomly drawn compounds.

The target of the experiment is Bcl-2-like protein 10 (Homo sapiens) (UniProt Q9HD36). The experiment can be described thus: Phenotype converters, Bcl-B/TR3 peptide binding displacement, primary biochemical FP (AID 1240).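 Note: 0% = Bcl-B with tracer peptide and DMSO and 100% = tracer peptide lacking Bcl-B.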 Conditions: GST-Bcl-B / FITC-TR3 peptide fluorescence polarization; stronger effect = higher value; compound at 3.75 mg/L.
Chain of Bcl-2-like protein 10 (Homo sapiens) (Q9HD36 whole entry, looked up): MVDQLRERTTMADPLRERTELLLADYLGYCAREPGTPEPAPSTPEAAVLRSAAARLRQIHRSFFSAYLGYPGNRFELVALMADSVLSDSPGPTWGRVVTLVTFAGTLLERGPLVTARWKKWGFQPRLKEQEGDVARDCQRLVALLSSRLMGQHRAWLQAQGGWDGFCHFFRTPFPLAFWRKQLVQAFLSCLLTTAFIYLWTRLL
Consider `Cc1ccc(S(=O)(=O)NCCSCc2ccccc2Cl)cc1[N+](=O)[O-]`, for which the displacement was -8.5%.

`O=C1NC(=O)C(=Cc2ccc(-c3cc(Cl)c([N+](=O)[O-])cc3Cl)o2)C(=O)N1`: the displacement worked out at 81.2%.

For the molecule `COc1cc(/C=c2/sc3nc4ccccc4n3c2=O)ccc1OCc1nn[nH]n1`, the displacement stood at 5.2%.

Take `O=C1c2ccccc2C(=O)c2c(NCCO)ccc(NCCO)c21`: the displacement is 46.4%.

For `O=C(Nc1cccc2nsnc12)c1ccc(Br)o1`, the displacement is 69.6%.

With `Cc1ccc2nc(-c3ccc(NC(=O)c4ccccc4-c4ccccc4C(=O)O)cc3)sc2c1`, the displacement came out at 7.9%.

For `CCCNc1nc(OCC(F)(F)F)nc(OCC(F)(F)F)n1`, the displacement is 12.4%.

With `COc1ccc(C2=C/C(=C\c3ccc(OC(C)=O)cc3)C(=O)O2)cc1`, the displacement is 110%.

With `CCOC(=O)CNC1CC(C)(C)NC(C)(C)C1`, the displacement came to -1.2%.

As to `C/C(=N\NC(=O)c1cc2ccccc2cc1O)c1ccco1`, the displacement was 10%.

As for `CC1=C(C(=O)OC2CCCCC2)C(c2ccc(Br)cc2)NC(=O)N1` (stereo not given), the displacement is 17.5%.

On to `N#CC(C#N)=Cc1ccc(-c2cc(Cl)ccc2Cl)o1`, for which the displacement came to 93.5%.

For `CSC(=O)NC1(Cc2ccc(O)cc2)CCCCC1`, the displacement is -4.1%.

On to `Cn1c(=O)c(-c2ccccc2N)nc2cc3ccccc3cc21`, for which the displacement was 33.6%.

For `O=C1c2ccccc2C(=O)N1CCc1nc2ccccc2c(=O)n1-c1ccc(Br)cn1`, the displacement amounted to -10.3%.

On to `COc1ccccc1/C=C1\SC(=N)N(c2ccc(F)cc2)C1=O`, for which the displacement was determined as -8.6%.

`Cc1ccc(C(=O)NC(NC(=S)Nc2ccccc2Cl)C(Cl)(Cl)Cl)cc1` (stereo not given): the displacement came out at -10.7%.

Turning to `CN(C)c1ccc(/C=C(/C#N)C(=O)Nc2cccc(Br)c2)cc1`, the displacement was 53.8%.

With `O=C1c2ccccc2NC(c2ccc(-c3ccccc3[N+](=O)[O-])o2)N1c1ccccc1` (stereo not given), the displacement is 16.8%.

Turning to `Cc1ccc(C)n1Cc1ccc(C(=O)O)cc1`, the displacement was 66.4%.

`CCC1=NN2C(=N)/C(=C/c3cccc(OCc4ccccc4F)c3)C(=O)N=C2S1`: the displacement was found to be 6.1%.

`COc1cc(/C=C/c2cc(C(F)(F)F)[nH]c(=O)n2)ccc1O`: the displacement was 44.6%.

Regarding `O=C(/C=C/Nc1ccccn1)c1ccc(Br)cc1`, the displacement stood at 3%.

Consider `Cc1ccc(-n2nc3cc(C)c(NC(=O)c4cccc(C)c4)cc3n2)cc1`, for which the displacement was 85.1%.

`COc1ccc(-c2nc(-c3cc(OC)c(OC)c(OC)c3)no2)cc1OC`: the displacement came out at -5.7%.

Consider `O=C(O)CCC(=O)N1N=C(c2cccs2)CC1c1ccccc1Cl` (stereo not given), for which the displacement came to -8.4%.

In the case of `c1ccc(Oc2cccc(CSc3nnnn3-c3ccccc3)c2)cc1`, the displacement was found to be 1%.

As for `CNS(=O)(=O)c1ccc(N/C=C(\C=O)c2nc3cc(Cl)ccc3o2)cc1`, the displacement amounted to 12.6%.

As to `COc1cccc(-n2c(O)c(/C=C3\C=c4ccccc4=N3)c(=O)[nH]c2=O)c1`, the displacement was -0.4%.

As to `CCc1cc2c(=O)c(-c3nc4ccccc4s3)coc2c(CN2CCOCC2)c1O`, the displacement worked out at 1%.

On to `COc1ccccc1NC(=O)c1c(NC(=O)Cc2ccccc2)sc2c1CCCCC2`, for which the displacement was 9.3%.

As for `CCOC(=O)N1CCN(S(=O)(=O)c2ccc(C)cc2)C1`, the displacement worked out at 10.6%.

Consider `Cc1cc(C)c(S(=O)(=O)NCC2CCCO2)c(C)c1` (stereo not given), for which the displacement is -8%.

Turning to `O=C1NC(=O)N(c2ccccc2)C(=O)/C1=C\c1ccc(-c2ccc([N+](=O)[O-])cc2Br)o1`, the displacement was determined as -14.8%.

For `COc1ccc(CCNC(=O)c2c(Cl)ccc(Cl)c2OC)cc1OC`, the displacement was determined as 57%.

For the molecule `C=CCN1C(=O)/C(=C\c2ccc(-c3ccc(Cl)c(Cl)c3)o2)SC1=S`, the displacement was 50.1%.

Consider `O=C1CS/C(=N/N=C/c2c3ccccc3cc3ccccc23)N1`, for which the displacement is -1.8%.

On to `COc1cc(/C=C2/C(=O)NC(=O)N(c3ccccc3)C2=O)ccc1OCC(=O)O`, for which the displacement is 6.2%.

Consider `COc1ccc(-n2c(O)c(C=Nc3ccc(Cl)cc3)c(=O)[nH]c2=O)cc1`, for which the displacement was 14.3%.

Consider `COc1ccc(Cc2nc(-c3ccc(Cl)cc3)no2)cc1OC`, for which the displacement was found to be 1.1%.

Take `C(#Cc1ccccc1)CN1CCOCC1`: the displacement is 2.4%.

With `CCOc1ccc(/C=C2\SC(=S)N(CCC(=O)Nc3ccccn3)C2=O)cc1`, the displacement is -4.3%.

For the molecule `COc1ccc(/C=C2\C(=O)NC(=S)N(c3cccc(Br)c3)C2=O)c(OC)c1`, the displacement came out at -0.7%.

As for `O=C(/C=C\Nc1ccc2c(c1)OCO2)c1ccc(F)cc1`, the displacement was found to be -2.4%.

As for `NS(=O)(=O)c1cccc(NC(=O)c2cccs2)c1`, the displacement was 1.4%.

With `CC1(C)OC(=O)C(=Cc2ccc(-c3ccc(Cl)cc3Cl)o2)C(=O)O1`, the displacement was found to be 34.4%.

With `C=CCSc1nc(C)c2cc(OCC)ccc2n1`, the displacement was 7.4%.

In the case of `COc1ccc(C(=O)NNC(=O)c2cccc(C)c2O)cc1OC`, the displacement was -1.1%.

With `CCOc1cc(/C=C2/SC(=S)N(C)C2=O)ccc1OC(=O)c1ccc(C)cc1`, the displacement came to 62.3%.

Turning to `CCN1CCc2c(sc(NC(=O)Nc3ccc(Cl)c(Cl)c3)c2C(N)=O)C1`, the displacement is 111%.

As to `Cc1cc(C)c2oc(-c3cccc(NC(=O)COc4ccccc4[N+](=O)[O-])c3)nc2c1`, the displacement is -24.2%.

For the molecule `CC(C)COc1ccc(C(=O)Nc2ccc(-c3nc4ccccc4o3)cc2)cc1`, the displacement stood at 10%.

As to `COc1ccc(OC)c(/C=C2/SC(=S)N(CNc3cccc(Cl)c3)C2=O)c1`, the displacement worked out at 57%.

Take `CC(C)CN1C(=O)c2ccc(C(=O)Nc3ccc(Br)cc3C(=O)O)cc2C1=O`: the displacement was found to be -12.5%.

For the molecule `CCn1cc(C(=O)NN)c(=O)c2cc(F)c(N3CCCCC3)cc21`, the displacement came to 17.4%.

For the molecule `CC1=NN(c2cccc(Cl)c2)C(=O)/C1=C/C=C/c1cccc([N+](=O)[O-])c1`, the displacement was 13.6%.

Consider `COc1cccc(/C=C/c2cc(C(F)(F)F)[nH]c(=O)n2)c1OC`, for which the displacement is 121%.

In the case of `COc1cc(/C=C2\N=C(c3cccc(Br)c3)OC2=O)cc(OC)c1OC`, the displacement came to 72.6%.

Regarding `CC(=O)N(C)c1ccc(NC(=O)c2ccccc2[N+](=O)[O-])cc1`, the displacement was -4%.

In the case of `O=C1/C(=C/c2ccc(-c3ccccc3[N+](=O)[O-])o2)SC(=S)N1c1cccc(C(F)(F)F)c1`, the displacement is -3%.

For the molecule `CCCCOc1ccc(C(=O)O/N=C2/CCc3cc(OC)ccc32)cc1`, the displacement was 2%.

For `Cc1ccsc1/C=C(/C#N)c1nc(-c2ccc(Cl)cc2)cs1`, the displacement came to 81.1%.

As for `COc1ccccc1-c1coc2c(CN3CCN(C)CC3)c(O)ccc2c1=O`, the displacement is -1.3%.

With `Cc1ccccc1OCC(=O)Nc1ccc(I)cc1Cl`, the displacement came to 9.5%.

For the molecule `CCOC(=O)C1=C(c2ccccc2)N=c2s/c(=C\c3ccco3)c(=O)n2C1c1cccc(OC)c1OC` (stereo not given), the displacement was 76.4%.

As for `NS(=O)(=O)c1cccc(NC(=O)c2cc(I)ccc2Cl)c1`, the displacement is -1.9%.

With `O=C(N1CCOCC1)n1nnc2ccccc21`, the displacement amounted to 13.2%.

Regarding `CC(=O)NC1=NC(=O)/C(=C\c2ccc(-c3ccc(C(=O)O)cc3)o2)S1`, the displacement is -27%.

`Fc1ccccc1-c1nc(-c2ccc(Br)cc2)no1`: the displacement turned out to be 4.3%.

In the case of `Oc1ccccc1C=Nc1ccc2c(c1)ncn2-c1ccccc1`, the displacement is 15.5%.

With `N#C/C(=N\Nc1ccccc1F)c1nc(-c2ccccc2)cs1`, the displacement was determined as 7.2%.

For the molecule `Cc1ccc2[nH]c(C)c(CN(C)Cc3ccccc3)c(=O)c2c1`, the displacement is -15.8%.

On to `CCOc1ccc2ccc(OCC)c(/C=C3/SC(=S)NC3=O)c2c1`, for which the displacement was -0.8%.

`COc1cc(C=O)ccc1Oc1ccc([N+](=O)[O-])cc1`: the displacement turned out to be 5%.

Take `Cc1cc(=O)oc2cc(OCc3ccc(F)cc3)c(Cl)cc12`: the displacement amounted to 16.8%.
